Most compounds without a hit are left out; they make up all but 5.8% or so of the library.
uPA surface inh: blocks generation of uPA at the cell surface; 330,000 tested, 0.31% active; AID 540303; cell surface uPA generation assay, qHTS; Potency, µM (top dose mostly 38.3 µM), hits mostly inhibitors; active means well fitted inhibition curve with a large enough effect; inconclusive means small, poorly fitted or top-dose-only effect; inactive means no such curve, though single readings can be large or run the other way; tested in mouse RAW 264.7 cells; further: nearly all actives have a fitted effect of over 55% in size
RORg inh: ROR gamma (mouse) transcription inhibition. P51450. Drosophila S2 Gal4-RORgamma UAS-luciferase reporter, 20 h. Potency, µM (doses to about 53.6 µM), usual class: inhibitors. 310,000 tested, 5.4% active. AID 2551; further: nearly all actives have a fitted effect of over 60% in size
Target sequence (P51450 whole entry, looked up, the tested form may be a part): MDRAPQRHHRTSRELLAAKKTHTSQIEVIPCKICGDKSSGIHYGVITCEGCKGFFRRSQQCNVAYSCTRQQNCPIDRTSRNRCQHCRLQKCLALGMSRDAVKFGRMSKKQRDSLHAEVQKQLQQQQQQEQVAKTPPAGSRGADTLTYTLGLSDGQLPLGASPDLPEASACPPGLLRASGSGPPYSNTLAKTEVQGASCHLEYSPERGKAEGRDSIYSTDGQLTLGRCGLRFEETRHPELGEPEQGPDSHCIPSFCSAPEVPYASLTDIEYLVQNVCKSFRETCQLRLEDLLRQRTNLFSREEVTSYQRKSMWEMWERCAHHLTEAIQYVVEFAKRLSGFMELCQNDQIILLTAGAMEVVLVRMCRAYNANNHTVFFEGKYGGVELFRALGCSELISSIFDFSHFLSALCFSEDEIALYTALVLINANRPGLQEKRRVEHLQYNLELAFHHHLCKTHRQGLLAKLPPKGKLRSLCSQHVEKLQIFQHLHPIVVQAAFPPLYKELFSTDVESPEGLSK
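Luciferase reporter read in Schneider cells carrying Gal4-RORγ (mouse) and UAS-Photinus luciferase; cells given compound 1 h before 700 uM copper sulfate induction, then incubated 20 h at ambient temperature.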
TRPV1 PAM: enhances activation of the human vanilloid receptor TRPV1 | Q8NER1 | TRPV1-expressing cells, Fluo-8 calcium influx, capsaicin EC20 potentiation | potentiation, % at 8.33 µM | 320,000 tested, 0.02% active; in the data active means potentiation above about 80%; inconclusive means between about 30% and that limit
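Cells expressing TRPV1 were dye-loaded with Fluo-8 and read kinetically: 10 s baseline, 3 min after compound (agonist portion), then 2 min after EC20 capsaicin (allosteric enhancer portion). Calcium-bound dye fluorescence at 480/520 nm.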
VP16 counter: inhibits Gal4-VP16 luciferase reporter, ROR gamma counter-screen; 310,000 tested, 3.5% active; AID 2546; Drosophila S2 Gal4-VP16 UAS-luciferase, luminescence, 20 h; Potency, µM (top dose mostly 53.6 µM), most hits filed as inhibitors;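 further: Gal4-VP16 expression switched on by copper sulfate through the metallothionein promoter; nearly all actives have a fitted effect of over 50% in size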
TRPV1 agonist: activates the human vanilloid receptor TRPV1 | TRPV1-expressing cells, Fluo-8 calcium influx, agonist mode | activation, % at 8.33 µM | 320,000 tested, 0.19% active | AID 540275; in the data active means activation above about 80%; inconclusive means between about 30% and that limit
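Fluo-8 calcium influx in TRPV1-expressing cells, kinetic read (ex 480/em 520 nm). Compound added and read 3 min for agonist activity, followed by capsaicin at EC20 final and 2 min further read for enhancement.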
Each line names hits and unclear results; the compound was inactive in the other large screens. Unless noted, the call rests on the fitted dose curve; in most records, active means well fitted curve in the direction sought with a large enough effect; inconclusive means small, poorly fitted or top-dose-only effect, or another doubt; inactive means no such curve, though single readings can be large; an effect the other way counts as inactive or inconclusive.

CCOc1ccc(NC(=O)CN2CCN(CC(=O)c3ccc(OC)c(OC)c3)CC2)cc1	RORg inh 2.5µM
Cc1ccc(-c2n[nH]c(=S)n2/N=C/c2ccncc2)cc1	RORg inh 11µM, VP16 counter inconclusive
CN(C)Cc1ccccc1-c1cncnc1NCc1cccnc1	none (no result: uPA surface inh, TRPV1 PAM, TRPV1 agonist)
CC12CCC(c3n[nH]c(=S)nc31)C2(C)C (stereo unspecified)	RORg inh 13µM, VP16 counter inconclusive
O=C1[C@H]2O[C@@H]2[C@@H](O)[C@H]2[C@H]1CCn1c(=O)n(Cc3cc4c(cc3Cl)OCO4)c(=O)n12	none (no result: uPA surface inh, TRPV1 PAM, TRPV1 agonist)
CCN1CNC(=S)N(CCc2ccccc2)C1	RORg inh 8.9µM, VP16 counter 13µM
O=C(CSc1ccccc1)Nc1nnc(COc2ccc(Cl)cc2)s1	RORg inh 11.2µM, VP16 counter inconclusive
CSc1nnc(CCNS(=O)(=O)c2ccc(Br)cc2)n1C	none
CCOc1ccc(C(=O)NC(Cc2ccccc2)C(=O)OC)cc1 (stereo unspecified)	none
CCc1cccc(C)c1NC(=S)NCC1CCN(c2ccc(OC)cc2)C1 (stereo unspecified)	RORg inh 6.3µM, VP16 counter 7.1µM
Cc1ccc(C(C)C)c(OCc2ccc(C(=O)N/N=C/c3ccc(O)cc3O)cc2)c1	RORg inh 6.31µM, VP16 counter 7.08µM
Cc1nc(SCc2ccc(OCCC(C)C)cc2)n[nH]1	VP16 counter inconclusive
Clc1ccc(-c2cc(-c3nnc4n3CCCCC4)c3ccccc3n2)cc1	RORg inh inconclusive, VP16 counter 3.16µM
CC/C(O)=C(/C#N)c1nnc2n1CCCCC2	RORg inh 20µM, VP16 counter inconclusive
C=CCOc1ccc(C2NC(=S)NC3=C2CCc2ccccc23)cc1 (stereo unspecified)	RORg inh 3.5µM, VP16 counter 13µM
COC(=O)[C@@]1(Cc2ccc(OC)cc2)[C@H]2c3cc(C(=O)N(C)C)n(Cc4ccc(C)c(F)c4F)c3C[C@H]2CN1C(=O)c1ccccc1	none (no result: uPA surface inh, TRPV1 PAM, TRPV1 agonist)
S=c1[nH]nc(-c2ccccc2)c2ccccc12	RORg inh 7.1µM, VP16 counter 11µM
O=C(Nc1ncc(Cc2cccc(Cl)c2)s1)c1cccs1	RORg inh 7.1µM, VP16 counter 16µM
COC(=O)C1=C(C)N(CC2CC2)C(=O)N[C@H]1CCc1ccccc1	none (no result: uPA surface inh, TRPV1 PAM, TRPV1 agonist)
N#C/C(=C(/O)COc1ccc(Br)cc1)c1nnc2n1CCCCC2	VP16 counter inconclusive
CCc1ccc(NC(=S)NC2CC3CCCC(C2)N3Cc2cccs2)cc1 (stereo unspecified)	RORg inh 2µM, VP16 counter 13µM
CCC(NC(=O)NNC(N)=S)(C(F)(F)F)C(F)(F)F	RORg inh 11.2µM
COc1ccccc1-c1nccc(NCc2cccs2)n1	none (no result: uPA surface inh, TRPV1 PAM, TRPV1 agonist)
O=C(Nc1nnc(-c2cccs2)o1)c1cc(-c2ccccc2)nc2ccccc12	uPA surface inh inconclusive, RORg inh 1.41µM, VP16 counter 2.51µM
CC(C)Cc1cc(CN2CCC(CO)(Cc3cccc(C(F)(F)F)c3)CC2)[nH]n1	RORg inh 4.5µM, VP16 counter inconclusive
COc1ccc(C(=O)CC(=O)c2ccccc2)cc1	none (no result: RORg inh, TRPV1 PAM, VP16 counter, TRPV1 agonist)
CC[C@H]1C(c2cccc(Cl)c2)=NN(c2ccccc2)[C@@H]1CO	RORg inh inconclusive, VP16 counter 32µM (no result: uPA surface inh, TRPV1 PAM, TRPV1 agonist)
Cc1cccc(C)c1OCc1nnc(NC(=O)CSc2ccc(Cl)cc2)s1	none
O=C(C1=NN(c2ccccc2)C(=O)CC1)N1CCc2ccccc2C1	none
CC(C)NC(=S)N/N=C/c1cccs1	RORg inh 0.79µM, VP16 counter 1.1µM
O=C(CN1CCCC1)N/N=C/c1c(O)ccc2ccccc12	uPA surface inh 5µM, RORg inh 3.2µM, VP16 counter 3.2µM
Oc1ccccc1C1C=C(c2ccc3c(c2)OCO3)NC(c2ccc(F)c(Br)c2)N1 (stereo unspecified)	none (no result: uPA surface inh, RORg inh, VP16 counter)
C=CC1=C2C=C(C3CC3)N(CCCN(CC)CC)C=C2C(=O)C(C)(OC(=O)c2ccco2)C1=O (stereo unspecified)	none (no result: RORg inh, TRPV1 PAM, VP16 counter, TRPV1 agonist)
CC(C)c1cccc2nc3c(c(C(C)(C)C)c12)Cn1c-3cccc1=O	none (no result: uPA surface inh, TRPV1 PAM, TRPV1 agonist)
Cc1cc(C)c(NC(=O)CSc2nc(COc3ccccc3)nc3ccccc23)c(C)c1	RORg inh inconclusive, VP16 counter 16µM
O=C(NNc1ncnc2c1cnn2-c1cccc(Cl)c1)c1ccco1	RORg inh 5.01µM, VP16 counter 7.08µM
NC(=S)N/N=C1\CCSc2ccc(Cl)cc21	RORg inh 2µM, VP16 counter 10µM
c1ccc2oc(-c3csc(NCC4CCCO4)n3)cc2c1 (stereo unspecified)	RORg inh 7.94µM, VP16 counter inconclusive
CCOCCOC(=O)COc1ccc2c(-c3ccccc3)cc(=O)oc2c1	none
CCCCN1C(=O)c2ccc(C(=O)OCC(=O)NCCc3ccc(S(N)(=O)=O)cc3)cc2C1=O	none (no result: RORg inh, TRPV1 PAM, VP16 counter, TRPV1 agonist)
COc1ccc(C(=O)NCCCc2ccccc2)cc1	none (no result: RORg inh, TRPV1 PAM, VP16 counter, TRPV1 agonist)
Cc1ccc(/C=N/Nc2nc3ccccc3s2)o1	RORg inh 8.91µM, VP16 counter 10µM
CCOc1ccc(NC(=S)Nc2ccccc2C2(C)CC2)cc1	RORg inh 7.94µM, VP16 counter inconclusive
COCC1CCN(C(=O)c2cc(COc3cccc4cnccc34)on2)CC1	VP16 counter 13µM
CCCC[C@H]1CCCO[C@@](C(=O)NCc2ccccn2)(C(F)(F)F)C1	none (no result: uPA surface inh, TRPV1 PAM, TRPV1 agonist)
O=C(CCCn1c(=S)[nH]c2ccc(Br)cc2c1=O)NCc1ccccn1	RORg inh inconclusive
CCOc1ccc(S(=O)(=O)N(CC)CC)cc1NS(=O)(=O)c1ccc(F)c(F)c1F	none
Cc1ccc(-c2nc3sc(C(N)=O)c(N)c3c3c2CCCC3)cc1	none
COCCn1c(=S)[nH]c2ccc(N(C)C)cc2c1=O	RORg inh 16µM, VP16 counter inconclusive
CCCCOc1ccc(C(=O)NC(=S)Nc2ccc(CN3CCOCC3)cc2)cc1	RORg inh inconclusive
Cc1cc(C)n(-c2nc3ccccc3c(=O)n2OCCOc2ccccc2)n1	RORg inh inconclusive, VP16 counter 14.1µM
CCCN1CCN(C(=O)c2cc(COc3ccc4ncccc4c3)on2)CC1	RORg inh 13µM, VP16 counter 20µM
COc1ccc(NCC(=O)N/N=C(\C)c2cc3ccccc3o2)cc1	RORg inh inconclusive
COC(=O)c1cn(NC(=O)c2cnccn2)c(=O)c2ccccc12	RORg inh 12.6µM, VP16 counter inconclusive
CCOc1ccc(CN2CCN(Cc3nc(C(C)C)cs3)CC2CCO)cc1 (stereo unspecified)	none
O=C(COC(=O)Cc1c(Cl)cccc1Cl)NCC1CCCO1 (stereo unspecified)	RORg inh inconclusive
CN(C(=O)c1cccc(NC(=O)Cc2cccc(NC(=O)C3CCN(C(=O)C4CCCCC4)CC3)c2)c1)C1CCC1	none (no result: RORg inh, TRPV1 PAM, VP16 counter, TRPV1 agonist)
COc1ccc(CCC(=O)Nc2nc3ccccc3[nH]2)cc1	none
CCOC(=O)CN=C1CC(C)(C)CC2=C1Sc1ncnc(N(C)C)c1N2	RORg inh 11µM, VP16 counter inconclusive
